Screens from PubChem BioAssay.
Most compounds without a hit are left out; they make up all but 7.8% or so of the library.
HCV inhibitor: qHTS Assay for Inhibitors of Hepatitis C Virus (HCV); Huh7.5.1 HCVcc-Cre infection, luciferase reporter, 44 h; Potency, µM (series often up to 41.8 µM), without a hit: at the highest dose activity change, negative = inhibition, most hits filed as inhibitors; 3.4% of 340,000 active; active means well fitted inhibition curve with a large enough effect; inconclusive means small, poorly fitted or top-dose-only effect, or another doubt; inactive means no such curve, though single readings can be large or run the other way; further: potency means the concentration at half of the fitted maximal effect
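Seed cells (1,000/well) for 4 h; treat with compound and infect with HCVcc-Cre, moi about 0.5. Incubate 44 h, then detect luciferase activity.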
Marburg entry inh: qHTS for inhibitors of binding or entry into cells for Marburg Virus | Marburg virus pseudotyped entry inhibition, cell reporter | Potency, µM (titrated, usually from 37.8 µM), for the others: at the top dose activity change, negative = inhibition, most hits filed as inhibitors | 1.8% of 300,000 active | AID 540276, 2011; calls by dose curve; tested in HEK293 cells; further: potency means the concentration at half of the fitted maximal effect
LASV entry inh: qHTS for Inhibitors of binding or entry into cells for Lassa Virus; Lassa virus pseudotype entry inhibition, cell reporter; Potency, µM (series often up to 37.9 µM), inactives show at the highest dose activity change, negative = inhibition, actives largely listed as inhibitors; 1.2% of 300,000 active; calls by dose curve; tested in HEK293 cells; further: potency means the concentration at half of the fitted maximal effect; nearly all actives have a fitted effect of over 50% in size
VACV Venus inh: qHTS for Stage-Specific Inhibitors of Vaccinia Orthopoxvirus: Venus Reporter Primary qHTS | 0.46% of 330,000 active | Potency, µM (highest dose often 36.5 µM), for inactives: at the highest dose activity change, negative = inhibition, most hits filed as inhibitors | Vaccinia virus Venus reporter expression, fluorescence; calls by dose curve; tested in A549 cells; further: potency means the concentration at half of the fitted maximal effect; nearly all actives have a fitted effect of over 30% in size
VACV mCherry inh: qHTS for Stage-Specific Inhibitors of Vaccinia Orthopoxvirus: mCherry Reporter Primary qHTS; Vaccinia virus mCherry reporter infection, fluorescence; Potency, µM (doses to about 36.5 µM), without a hit: at the top dose activity change, negative = inhibition, actives largely listed as inhibitors; 0.63% of 310,000 active; calls by dose curve; tested in A549 cells; further: potency means the concentration at half of the fitted maximal effect; nearly all actives have a fitted effect of over 35% in size
HCMV antiviral: qHTS Assay for inhibitors of the human cytomegalovirus (HCMV) | HFF cells, HCMV-luciferase reporter, 72 h; stronger effect = lower value | activity change, negative = inhibition, % at 57.5 µM | 4.5% of 410,000 active; in the data active means activity change below about -60%; inconclusive means no clear call, values can overlap the other calls; inactive means above about -39%
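After 16 h attachment at 37C, HFF cells received test compound and HCMV-luciferase (1 PFU/cell); reporter luminescence read 72 h later, data normalized against buffer-only and known inhibitor Salinomycin.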
Active calls of the source: *; i = inactive; ? = inconclusive; . = no result given; + = active, no number; [ ] = another dose, or the depositor's remark. On the % scale 0 is the no-effect control and ±100 the full control effect.

SMILES	HCV inhibitor	Marburg entry inh	LASV entry inh	VACV Venus inh	VACV mCherry inh	HCMV antiviral
O=C(CNC(=O)c1cccs1)c1ccc([N+](=O)[O-])cc1	9%	?	0%	-13%	-18%	28
CCc1ccccc1N1CC(C(=O)Nc2cc(S(=O)(=O)N3CCCC3)ccc2Cl)CC1=O (stereo not given)	11µM*	-15%	?	-3%	-2%	5
COC(=O)C1=C(c2ccccc2OCc2ccccc2)C[C@@H]2CC[C@H]1N2C(=O)NC1CCN(Cc2ccccc2)CC1	?	.	.	?	?	-28
COCC1CCN(C(=O)c2cc(COc3cccc4cnccc34)on2)CC1	7.1µM*	-16%[46.1 µM]	-9%[46.1 µM]	-16%	-11%	+
Cc1cc(N2CCCCC2)n2ncc(-c3ccccc3)c2n1	10µM*	?	4.5µM*	-19%	-8%	-25
O=S(=O)(Nc1ccc(NS(=O)(=O)c2ccccc2)cc1)c1ccccc1	.	.	.	-8%	-2%	-14
CCc1c(C)nc2nncn2c1NCc1ccccc1	.	0%[46.1 µM]	-25%[46.1 µM]	-13%	-15%	-20
O=c1c2ccccc2nc(/C=C/c2ccccc2)n1-c1ccc(O)cc1	?	?	?	-17%	i	-88*
COc1cc(C2c3c([nH]c(=O)[nH]c3=O)Nc3ccc4ccccc4c32)ccc1O (stereo not given)	10µM*	?	-1%	-3%	?	57
COc1ccccc1CC(=O)N1CCN(c2ccccn2)CC1	-6%	5%	0%	?	.	-73*
CCOc1ccc(NC(=O)Cn2c(=O)c(CNc3ccc(CC)cc3)cc3cc4c(cc32)OCO4)cc1	.	.	?	6%	-14%	9
Cc1ccc2nc(-c3ccc(N)cc3)sc2c1	?	3.5µM*	?	?	?	-33
O=C(NCCOC(=O)c1ccc(C(=O)OCCNC(=O)c2cccnc2)s1)c1cccnc1	22µM*	-5%	0%	.	.	-5
COC(=O)C1=C(c2ccccc2OCc2ccccc2)C[C@@H]2CC[C@H]1N2C(=O)NCc1ccc(C(F)(F)F)cc1	10µM*	2%	.	?	-14%	-3
COc1ccc(Cn2c(SCc3ccc(C(=O)NC4CCCCC4)cc3)nc3ccncc32)cc1	.	?	.	-22%	?	?
C=C(CC[C@]12OC(C(=O)O)C(O)(C(=O)O)C(C(=O)O)(O1)C(OC(=O)/C=C/[C@@H](C)C[C@@H](C)CC)C2O)[C@@H](OC(C)=O)[C@H](C)Cc1ccccc1 (stereo not given in full)	.	.	.	-14%	-2%	.
CC(=O)Nc1ccc(Nc2nc(C)c([N+](=O)[O-])c(N(C)c3ccccc3)n2)cc1	18µM*	-16%	?	-8%	-13%	?
COc1ccc(S(=O)(=O)N2CCCCC2)cc1NC(=O)Cc1sc(C)nc1-c1ccc(F)cc1	?	?	?	-14%	-2%	-65*
S=C(Nc1ccc(Nc2ccccc2)cc1)NC1CCCCCC1	?	?	?	-24%	?	-87*
COc1ccc(-c2csc(NC(=O)C3CSC4(C)CCC(=O)N34)n2)cc1OC (stereo not given)	?	0%	-3%	-18%	-16%	?
C=CCn1c(O)c(N=NC(=O)OCC)c2ccccc21	-4%	3%	3%	-12%	-28%	-64*
OCCN1CCN(c2cc(-c3ccccc3)c3ccccc3n2)CC1	?	?	-6%	-24%	-15%	-63*
N/C(=N\OC(=O)c1cccc2ccccc12)c1ccccn1	?	?	?	-2%[7.34 µM]	-5%[7.34 µM]	27
CC1CN(CC(=O)NCC2(N3CCOCC3)CCCC2)Cc2cc(Cl)ccc2O1 (stereo not given)	.	.	.	-11%	-8%	.
CCOc1cccc(C(=O)Nc2ccc3oc(-c4cccnc4)nc3c2)c1	10µM*	-7%[46.1 µM]	0%[46.1 µM]	-21%	-11%	?
SMILES	HCV inhibitor	Marburg entry inh	LASV entry inh	VACV Venus inh	VACV mCherry inh	HCMV antiviral
COC(=O)[C@@]1(C#N)CC(=O)N([C@@H](CO)c2ccccc2)[C@H]1c1ccccc1	.	.	.	.	.	-6
NC(=O)c1cc([N+](=O)[O-])ccc1NCCc1ccccc1	11µM*	.	.	.	.	-12
CC1Cc2cc(S(=O)(=O)NCc3ccccc3)ccc2N1C(=O)C1CC1 (stereo not given)	?	.	.	.	.	-10
Cn1c(Cc2ccccc2)nnc1SCc1cc(=O)n2ccsc2n1	20%	1%[46.1 µM]	10%	-2%	-4%	-63*
NC(=Nc1nc(-c2ccccn2)cc2ccccc12)c1ccccn1	?	?	0.56µM*	?	0.32µM*	-101*
COc1ccc(S(=O)(=O)N2CCC(C(=O)Nc3ccc(Oc4ccccc4)cc3)CC2)cc1	.	-3%[46.1 µM]	13%[46.1 µM]	-18%[7.34 µM]	-16%[7.34 µM]	-29
COCCN1C(=O)C2=C(C1=O)C1N(C)c3ccccc3[C@@]13C[C@@H](CO)N=C3N2 (stereo not given in full)	.	25%[14.2 µM]	.	.	.	.
CCCCn1cnc2cc(NC(=O)c3cc(OC)c(OC)c(OC)c3)ccc21	.	4%[46.1 µM]	15%[46.1 µM]	-11%	-10%	88
Cc1cccc(Cn2c(=O)n(CCCC(=O)NCc3ccccc3Cl)c(=O)c3ccccc32)c1	.	-7%[46.1 µM]	?	-22%	-26%	-8
COc1ccc(-c2c3c(=O)n(C)c(=O)n(C)c3cn2-c2cc(OC)ccc2OC)cc1	?	13µM*	?	-23%	?	-23
CCOC(=O)c1ccccc1NC(=O)c1sc2nc3n(c(=O)c2c1C)CCCCC3	.	.	-17%[46.1 µM]	-9%	-2%	1
CC(=O)OC[C@H]1O[C@@H](ON=C2C[C@@H](O)[C@@H](O)[C@@H]3[C@H]4C(=O)N(C5CCCCC5)C(=O)[C@@H]4CC[C@@H]23)[C@H](OC(C)=O)[C@@H](OC(C)=O)[C@H]1OC(C)=O	.	-25%[14.2 µM]	.	.	.	.
CN(C)c1nc(N/N=C/c2ccccc2O)nc(Nc2ccc(F)cc2)n1	?	?	?	?	7.9µM*	?
CCOC(=O)c1c(C)[nH]c(C(=O)Nc2ccc(C)c(Cl)c2)c1C	-2%	7%	6%	.	.	.
C/C=C/Cn1c(SCc2ccccc2)nc2c1c(=O)[nH]c(=O)n2C	-12%	?	13µM*	?	.	18
O=C(NCC1CC1)[C@@H]1C[C@H]1[C@@H](NP(=O)(c1ccccc1)c1ccccc1)c1ccccc1	9%	4%	?	-23%	i	-25
Cn1c(Nc2ccccc2)nc2cnc(Nc3cccc(Cl)c3)cc21	.	.	.	.	.	-7
CCCCCCn1c(SCC(=O)OC)nc2c1c(=O)[nH]c(=O)n2C	5µM*	.	.	1%	i	16
Cc1ccc(NC(=O)Cn2c(=O)oc3cc(S(=O)(=O)N4CCC(C)CC4)ccc32)cc1Cl	.	-20%[46.1 µM]	-4%[46.1 µM]	?	?	?
COc1ccc(OC)c(NC(=O)c2cc(-c3cc(Cl)ccc3O)n[nH]2)c1	7.1µM*	?	?	.	.	?
